Hit rate of the full screen: of about 2,100 compounds, about 1,100 (52%) were called active. Inconclusive results (about 29%) are left out. Calls follow the shape of the dose curve; as a rule, active = well fitted inhibition curve with a large enough effect; inconclusive = small, poorly fitted or top-dose-only effect; inactive = no such curve, though single readings can be large or run the other way. The set was probably picked from earlier hits. Some of the results follow.
Potency is read from the fitted curve at half-maximal effect.

For the test, the target named is DNA dC->dU-editing enzyme APOBEC-3F (Homo sapiens) (UniProt Q8IUX4). Description: qHTS for inhibitors of Vif-A3F interactions: Cherry picks counterscreen. Also: nearly all actives have a fitted effect of over 65% in size. Particulars: HeLa A3F-eYFP/Vif cells, eYFP fluorescence, 24 h; series mostly up to 46.1 µM. The method, boiled down: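 Rescue of Vif-driven A3F-eYFP degradation read as cellular eYFP fluorescence after 24 h compound exposure (several concentrations) in stable HeLa cells; MG132 (2 mM stock) as positive control.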
Sequence of DNA dC->dU-editing enzyme APOBEC-3F (Homo sapiens) (Q8IUX4 whole entry, looked up): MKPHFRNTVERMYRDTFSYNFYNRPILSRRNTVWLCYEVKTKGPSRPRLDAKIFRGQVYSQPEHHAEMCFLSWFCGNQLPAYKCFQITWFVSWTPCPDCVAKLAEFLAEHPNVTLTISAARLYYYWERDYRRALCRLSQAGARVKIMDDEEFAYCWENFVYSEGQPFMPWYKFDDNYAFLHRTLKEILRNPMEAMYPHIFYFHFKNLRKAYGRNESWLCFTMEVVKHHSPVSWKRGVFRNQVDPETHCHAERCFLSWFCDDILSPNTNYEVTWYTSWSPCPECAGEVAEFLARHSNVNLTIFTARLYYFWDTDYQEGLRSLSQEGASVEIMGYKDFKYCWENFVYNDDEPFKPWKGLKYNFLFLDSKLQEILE
(In qHTS, concentration-response curves come from the screen itself.)
For the compound `O=C(N/N=C/c1ccc2c(c1)OCO2)c1cc(-c2ccco2)nc2ccccc12`, the Potency is 12.5 µM (active).

`CCC(C)n1c(NC(=O)c2ccccc2)c(C#N)c2nc3ccccc3nc21` (stereo not given): the Potency was 18.4 µM (active).

Take `COc1ccc2ccccc2c1C1NC(=O)c2ccccc2N1` (stereo not given): the Potency is 4.98 µM (active).

For `S=C(Nc1ccccc1)N1CCn2c1nc1ccccc12`, the Potency entry was “inactive”.

Regarding `ClCC1NCC(c2ccccc2Cl)c2c1[nH]c1ccccc21` (stereo not given), the Potency entry was “inactive”.

For the compound `Cc1ccc2nc(-c3ccccn3)c(NC3CCCC3)n2c1`, the Potency result was “inactive”.

`CC(C)CN(CC(C)C)S(=O)(=O)c1ccc(C(=O)Nc2sc3c(c2C(N)=O)CCN(C(C)C)C3)cc1`: the Potency was 20.6 µM (active).

For the compound `CCOC(=O)CCc1ccc(NC(=O)/C=C/c2ccc([N+](=O)[O-])o2)cc1`, the Potency is 20.6 µM (active).

For the compound `COc1ccc2c(c1)c1nc3ccccc3nc1n2Cc1ccc(OC)c(OC)c1`, the Potency is 18.4 µM (active).

On to `C=CCN=c1scc(-c2ccc(F)cc2)n1/N=C/c1ccccn1`, for which the Potency entry is “inactive”.

As for `Cc1nc(CSc2nsc(/C=C/N(C)C)c2C#N)cs1`, the Potency result is “inactive”.

Regarding `CN(C)c1ccc(/C=C/c2ccnc3c(N)cccc23)cc1`, the Potency is 18.4 µM (active).

On to `O=C(NCCc1ccccc1Cl)c1ccc(Cn2c(=O)c3cccn3c3cccnc32)cc1`, for which the Potency is 18.4 µM (active).

As for `CN1CCN(c2ccc([N+](=O)[O-])cc2C(=O)c2ccc(Br)cc2)CC1`, the Potency is 4.98 µM (active).

Turning to `CCC1CCCCN1CCCNC(=O)c1ccc2c(c1)N(Cc1ccccc1F)C(=O)c1ccccc1S2(=O)=O` (stereo not given), the Potency is 4.11 µM (active).

On to `Cc1cc(C)cc(C(=O)N2CC(=O)Nc3ccccc32)c1`, for which the Potency is 0.994 µM (active).

In the case of `CN(C)c1ccc(C=C2SC(=S)NC2=O)cc1`, the Potency was 7.04 µM (active).

`COc1ccccc1N1N=C(c2ccc([N+](=O)[O-])cc2)CC1c1ccccc1` (stereo not given): the Potency was 1.12 µM (active).

Take `CCOc1ccccc1C1CC(=O)NC2=C1C(=O)CCC2` (stereo not given): the Potency was 12.5 µM (active).

For the compound `COc1cc(/C=C(\C#N)c2nc3ccc(C)cc3[nH]2)ccc1OC(C)C`, the Potency is 20.6 µM (active).

With `O=C(NCc1ccccc1Cl)c1cccc2c1C(=O)c1ccc(-c3ccc(OC(F)(F)F)cc3)cc1S2(=O)=O`, the Potency was 16.4 µM (active).

Regarding `COc1cc(C(=O)Nc2ccc(C)cc2)c2ccccc2n1`, the Potency was 1.77 µM (active).

As for `Cn1c(=O)[nH]c(=O)c2c1nc(Br)n2Cc1cccc(Br)c1`, the Potency is 9.94 µM (active).

As for `c1ccc(-c2nccc(-c3ccc4c(c3)OCO4)n2)cc1`, the Potency was 5.59 µM (active).

Turning to `CC[n+]1c(C=C2C=C(C)OC(C)=C2)sc2ccccc21`, the Potency is 4.61 µM (active).

Regarding `Cc1nnc(NC(=O)CSc2nc(C(C)C)nc3ccccc23)s1`, the Potency is 8.86 µM (active).

Consider `Cc1nc2c3ccccc3n(Cc3ccccc3F)c2s1`, for which the Potency is 17.7 µM (active).

As to `COC(=O)CCS(=O)(=O)c1nc(-c2ccccc2)cc(C(F)(F)F)n1`, the Potency was 12.5 µM (active).

Regarding `CC1=CC(C)(C)NC(=S)N1c1ccc2ccccc2c1`, the Potency entry is “inactive”.

With `Cc1ccccc1C1CC(c2cccs2)=NN1S(C)(=O)=O` (stereo not given), the Potency entry is “inactive”.

Consider `CC(=O)c1cc(NC(=O)c2ccc(Cl)cc2)c(=O)oc1/C=C/N(C)C`, for which the Potency is 6.27 µM (active).

`CN(C)c1ccc(/C=C2\Cc3ccccc3C2=O)cc1`: the Potency was 2.91 µM (active).

For `Cc1ccc2c(CC(=O)NCc3ccco3)coc2c1C`, the Potency was 9.94 µM (active).

In the case of `COC(=O)c1sc2nc(CSc3ccc(Br)cc3)[nH]c(=O)c2c1C`, the Potency entry is “inactive”.

As to `COc1ccc2oc(=O)c(-c3nc4ccccc4o3)cc2c1`, the Potency was 14.6 µM (active).

With `N#C/C(=C\c1ccc(N2CCOCC2)o1)C(=O)NC1CCCCC1`, the Potency was 14 µM (active).

As for `CN(C)c1ccc(/C=C2\Oc3ccc(C#Cc4cccc(N)c4)cc3C2=O)cc1`, the Potency was 15.8 µM (active).

For the compound `O=C(CN1c2cccc3cccc(c23)S1(=O)=O)Nc1ccc(S(=O)(=O)N2CCOCC2)cc1`, the Potency entry was “inactive”.

As for `COCCOC(=O)c1[nH]c2c(c1C)C(=O)CC(c1ccccc1)C2` (stereo not given), the Potency was 1.77 µM (active).

As to `O=C(N/N=C/C=C/c1ccco1)c1ccncc1`, the Potency entry was “inactive”.

Turning to `COc1ccc(S(=O)(=O)N2N=C(C)Oc3ccccc3C2=O)cc1`, the Potency is 3.14 µM (active).

As to `CN(C)c1ccc(/C=C/c2ccnc3ccccc23)cc1C=O`, the Potency was 6.51 µM (active).

Consider `COc1ccc(C2C(C#N)=C(N)Oc3c2ccc2cccnc32)cc1OC` (stereo not given), for which the Potency was 3.53 µM (active).

As to `CCOC(=O)c1cnc(-n2nc(C)cc2C)nc1NNc1nc(-c2ccccc2)cc(-c2ccccc2)n1`, the Potency entry is “inactive”.

In the case of `COc1ccccc1NS(=O)(=O)c1cc([N+](=O)[O-])ccc1N/N=C/c1c(C)[nH]c2ccccc12`, the Potency was 3.96 µM (active).

For `COc1cc(NC(=O)C2=C(N3CCOCC3)/C(=C\c3ccc(N(C)C)cc3)CCC2)cc(OC)c1OC`, the Potency was 5.59 µM (active).

`CCOC(=O)C(C)Oc1cccc2c(=O)n(CC(=O)NCc3ccco3)ccc12` (stereo not given): the Potency is 3.14 µM (active).

For the compound `CO/N=C\CC(=O)Nc1ccc(Oc2ccccc2)cc1`, the Potency is 1.98 µM (active).

For the compound `O=C(NCc1ccc2c(c1)OCO2)c1cc([N+](=O)[O-])ccc1N1CCOCC1`, the Potency was 4.98 µM (active).

In the case of `O=C(/C=C/c1ccc(Cl)cc1)c1ccc([N+](=O)[O-])o1`, the Potency was 9.94 µM (active).

With `O=C1/C(=C\c2cc([N+](=O)[O-])ccc2O)SC(=S)N1Cc1ccc(Cl)cc1`, the Potency was 9.2 µM (active).

For the compound `CCCN1CCc2c(sc(NC(=O)c3ccc(S(=O)(=O)N(C)c4ccccc4)cc3)c2C(=O)NC)C1`, the Potency was 18.4 µM (active).

`O=C(Nc1nnc(-c2ccc3c(c2)CCCC3)o1)c1c(F)cccc1F`: the Potency result was “inactive”.

For `Oc1sc(C=Nc2ccccc2)c2ccccc12`, the Potency is 23.1 µM (active).

Consider `CC#Cc1cc2c(cc1O)CCC1C2CCC2(C)C(O)CCC12` (stereo not given), for which the Potency is 5.59 µM (active).

For `N#C/C(=C/c1cccs1)c1ccccn1`, the Potency was 15.8 µM (active).

`CNC(=O)C(Sc1nc(C)nc2c1oc1ccccc12)C(C)=O` (stereo not given): the Potency entry is “inactive”.

For `O=C(/C=C/c1ccc([N+](=O)[O-])o1)NNC(=O)c1ccc(F)cc1`, the Potency was 2.8 µM (active).

For the compound `Cc1c(=O)n(OCc2ccc(Cl)cc2)c2ccccc2[n+]1[O-]`, the Potency entry is “inactive”.

In the case of `CCOC(=O)c1csc(NC(=O)c2cc(-c3ccccn3)nc3ccccc23)n1`, the Potency entry is “inactive”.

As for `Cc1ccccc1OCC(=O)NNC(=O)Nc1ccc(Cl)cc1`, the Potency is 4.98 µM (active).

On to `CC(C)n1cc(/C=C/c2cc[n+](C)cc2)c2ccccc21`, for which the Potency is 0.0559 µM (active).

On to `CCOc1cc(S(=O)(=O)NCc2ccc(OC)cc2)c(OCC)cc1-n1cnnn1`, for which the Potency is 12.5 µM (active).

Regarding `COC(=O)C1C2CC3c4[nH]c5cc(OC)ccc5c4CCN3CC2CC(OC(=O)CC(C)=O)C1OC` (stereo not given), the Potency was 18.4 µM (active).

For `Cc1cccc(-c2noc(-c3ccc(NCc4ccco4)c([N+](=O)[O-])c3)n2)c1`, the Potency was 14.6 µM (active).

As to `COc1ccccc1-c1noc(-c2ccc(NCc3ccco3)c([N+](=O)[O-])c2)n1`, the Potency is 18.4 µM (active).

With `COc1ccccc1-c1cc(NC=O)c2ncc(-c3ccc(S(C)(=O)=O)cc3)n2c1`, the Potency is 5.59 µM (active).

In the case of `Cc1cc(C)nc(-n2nc(C)cc2NC(=O)c2ccc(F)cc2F)n1`, the Potency entry was “inactive”.

Consider `O=C(Cc1n[nH]c(=O)c2ccccc12)OCC(=O)c1ccc2c(c1)OCCO2`, for which the Potency was 2.8 µM (active).

Turning to `CCn1c(O)c(/C=N/NC(=O)c2ccncc2)c(=O)n(CC)c1=S`, the Potency entry is “inactive”.

Consider `Cc1cccc(/C=C/C(=O)c2ccc([N+](=O)[O-])o2)c1`, for which the Potency was 4.98 µM (active).

For the compound `Cc1cc(/C=C2\SC(=S)N(Cc3ccco3)C2=O)c(C)n1-c1ccccc1`, the Potency was 23.1 µM (active).

For `O=C(CCCCl)Oc1ccc2cc(-c3ccc4ccccc4n3)c(=O)oc2c1`, the Potency result was “inactive”.

Take `Cc1cc(C)cc(NC(=O)Cn2c(=O)oc3cc(S(=O)(=O)N4CCC(C)CC4)ccc32)c1`: the Potency is 12.5 µM (active).

Take `Cc1oc(C)c2c(=O)ccc3c(c12)OC(N)=C(C#N)C3c1ccc(F)cc1` (stereo not given): the Potency result was “inactive”.

`O=C(CSc1nc2ccccc2s1)c1cc2ccccc2o1`: the Potency entry is “inactive”.

`COc1ccc(/C=C/C=C2\NC(=S)NC2=O)cc1`: the Potency entry is “inactive”.

Turning to `CN(C)c1ccc(/C=C/C(=O)c2c(O)c3ccccc3oc2=O)cc1`, the Potency is 4.11 µM (active).

Consider `COc1ccccc1-c1cc(-c2ccccc2)nc(SC(C(N)=O)c2ccccc2)c1C#N` (stereo not given), for which the Potency was 17.7 µM (active).

On to `C/C(=N\NC(=O)c1c(Cl)c(C)nn1C)c1ccc(NC(=O)C2CCC2)cc1`, for which the Potency is 1.4 µM (active).

With `COC(=O)c1c(-c2ccccc2Cl)noc1/C=C/N(C)C`, the Potency entry is “inactive”.

In the case of `CCCCCCc1cc2cc(-c3nnc(-c4ccccc4O)o3)c(=O)oc2cc1O`, the Potency result was “inactive”.

Turning to `O=C1/C(=C\c2ccc(O)cc2)SC(=S)N1Cc1ccccc1`, the Potency result was “inactive”.

For `O=C(N=c1ccn(-c2nc3ccccc3nc2NS(=O)(=O)c2ccc(Cl)cc2)cc1)c1cccs1`, the Potency is 16.4 µM (active).

Take `CC[N+](C)(C)c1ccc(/C=C/c2ccncc2)cc1`: the Potency was 20.6 µM (active).

On to `CN(C)c1ccc(/C=C/c2ccnc3ccc(-c4ccccc4)cc23)cc1`, for which the Potency was 9.2 µM (active).

As for `Cc1ccccc1NC(=O)CSC1=C(C#N)C(c2ccsc2)CC(=O)N1` (stereo not given), the Potency entry is “inactive”.

As to `COc1cc2c(cc1OC)CN(C(=O)c1cc(=O)c3ccccc3o1)CC2`, the Potency is 11.2 µM (active).

Regarding `O=[N+]([O-])c1ccc(N/N=C/c2c[nH]c3ccccc23)c(S(=O)(=O)Nc2ccc(Cl)cc2)c1`, the Potency is 18.4 µM (active).

Take `O=C(O)c1cc(-c2ccc(/C=C3/SC(=S)N(Cc4ccccc4)C3=O)o2)ccc1Cl`: the Potency was 14.6 µM (active).

As to `O=C(CSc1nc2ccc(Nc3nc(N4CCOCC4)nc(N4CCOCC4)n3)cc2s1)Nc1ccccc1F`, the Potency is 20.6 µM (active).

Take `CCN(CC)c1ccc(/C=C2\C(=N)N3N=C(CC(=O)N4CCOCC4)SC3=NC2=O)cc1`: the Potency is 0.0353 µM (active).

For the compound `Cc1ccc2[nH]c3c(c2c1)CN(C(=O)CN1CC(C)OC(C)C1)CC3` (stereo not given), the Potency entry is “inactive”.

As to `CC(=O)Nc1ccc(-c2ccnc3c2CC(C(=O)NCc2ccccc2)O3)cc1` (stereo not given), the Potency is 1.12 µM (active).

On to `CCn1ncc(/C=N\NC(=O)c2csc3ccccc23)c1C`, for which the Potency is 2.5 µM (active).

Source of the values: PubChem BioAssay AID651815 (National Center for Advancing Translational Sciences (NCATS), 2012).
